Molecules are shown by their SMILES. Hit rate of the full screen: of about 330,000 compounds, about 1,700 (0.52%) were called active.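 The calls were made as follows: active = GFP response versus DMSO above a set limit, roughly screen mean plus 3 SD (cut at about 180% in these data); inconclusive = fewer than 70 cells counted for a yeast strain; inactive = the rest.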 The entries come from a sample that favours actives as a whole.

The assay is described as follows: TOR pathway GLN3 branch reporter MEP2-GFP changes – S. cerevisiae, multiplex flow cytometry, MLPCN library, primary screen (AID 2016).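 Also: median GFP fluorescence of the barcode-gated MEP2-GFP cells per well.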 The settings on record: S. cerevisiae MEP2-GFP strain, 3 h, at 10 µM, active compounds read high, 100% = DMSO control level.
Take `CCOc1cc2[nH]c(=O)n(CCC(=O)NCc3ccc(OC)cc3)c(=O)c2cc1OCC`: the GFP response vs DMSO is 223% [may fluoresce violet] (active).
For the compound `CC1(C)Cc2c(sc3nc(SCC(=O)NCc4ccccc4)n(-c4ccccc4)c(=O)c23)CS1`, the GFP response vs DMSO was 107% (inactive).
Under `COCCN1C(=O)N[C@@H](c2ccccc2)C(C(=O)OC)=C1C` stands 91.3% (inactive); under `Cc1c(NC(=O)Nc2cccc([N+](=O)[O-])c2)c(=O)n(-c2ccccc2)n1C`, 103% (inactive); under `Cc1ccc(C)c(OCC(=O)N2CCN(C(=O)c3ccco3)CC2)c1`, 105% (inactive).
For the compound `O=C(c1cc(S(=O)(=O)N2CCOCC2)ccc1Cl)N1CCOCC1`, the GFP response vs DMSO is 103% (inactive).
In the case of `COc1ccc(CNC(=O)C2CCN(C(=O)c3ccccc3)CC2)cc1` it was 96.9% (inactive).
`O=C(CC12CC3CC(CC(C3)C1)C2)Nc1ccc2c(c1)COC2=O`: the GFP response vs DMSO was 99.2% (inactive).
Under `OCc1nc(CO)n(Cc2ccccc2)n1` stands 276% [may fluoresce violet] (active); under `N#CC(C#N)=CN=c1ccn(Cc2ccc(Cl)cc2Cl)cc1`, 107% (inactive).
Consider `Cc1ccc(Cl)c(OCC(=O)NN2CCN(C)CC2)c1`, for which the GFP response vs DMSO is 103% (inactive).
As to `Cc1ccc2c(c1)N(CC(=O)NCCc1ccc(Cl)cc1)C(=O)c1cccnc1O2`, the GFP response vs DMSO was 110% (inactive).
Regarding `Cc1cc2cc3c(cc2nc1SCC(=O)Nc1c(C)cccc1C)CCC3`, the GFP response vs DMSO is 94.7% (inactive).
With `CCCN1C(=O)C(NC(C)=O)c2cc(OC)ccc21` (configuration not stated), the GFP response vs DMSO was 107% (inactive).
As to `Cc1cc(OCC(=O)Nc2c(C)n(C)n(-c3ccccc3)c2=O)ccc1[N+](=O)[O-]`, the GFP response vs DMSO is 112% (inactive).
For `CCOC(=O)N1CCN(C(=O)COc2ccc(Br)cc2)CC1`, the GFP response vs DMSO is 104% (inactive).
`CC(C)CNC(=S)NC(=O)c1ccc(Cl)cc1`: the GFP response vs DMSO is 100% (inactive).
Consider `Cc1ccc(C2(C)NC(=O)N(CC(=O)N3CC(=O)Nc4ccccc43)C2=O)cc1` (configuration not stated), for which the GFP response vs DMSO is 95% (inactive).
With `O=C(CN1CCCCCC1)Nc1c(Cl)cc(Cl)cc1Cl`, the GFP response vs DMSO was 98.7% (inactive).
Consider `COc1ccc(-c2nnn(Cc3nc(N)nc(N4CCCCC4)n3)n2)cc1`, for which the GFP response vs DMSO is 107% (inactive).
For `CCOC(=O)C1CCN(C(=O)C2CCN(S(=O)(=O)CC)CC2)CC1`, the GFP response vs DMSO is 98.5% (inactive).
Under `Cc1oc(-c2ccccc2F)nc1CS(=O)CC(=O)NCCN1CCCCC1C` (configuration not stated) stands 103% (inactive); under `O=C(CNC(=O)[C@@H]1Cc2ccccc2CN1)NC1CCCCC1`, 99.4% (inactive).
With `CCOC(=O)Cn1c(=O)oc2cc(S(=O)(=O)N(C)Cc3ccco3)ccc21`, the GFP response vs DMSO is 91.7% (inactive).
For the compound `Cc1cccc2sc(N(CCCN(C)C)C(=O)CCS(=O)(=O)c3ccccc3)nc12`, the GFP response vs DMSO is 93.5% (inactive).
Take `Cc1ccc(C(=O)N/C(=C/C=C/c2ccccc2)C(=O)NCc2ccco2)cc1`: the GFP response vs DMSO is 95.7% (inactive).
Under `Cn1sc(=O)c2cc(S(=O)(=O)NC3CC3)ccc21` stands 626% [may fluoresce violet] (active).
As for `COCCN1C2=C(COC(C)(C)C2)C(=S)NC1c1ccccc1` (configuration not stated), the GFP response vs DMSO was 234% (active).
In the case of `C=CCN1CC(C)/C(=N\O)CC1C` (configuration not stated), the GFP response vs DMSO was 93.2% (inactive).
Consider `CCOC(=O)C(C)n1cnc2c(nnn2-c2ccc(F)cc2)c1=O` (configuration not stated), for which the GFP response vs DMSO was 98.2% (inactive).
For `Cc1cc(C)cc(N(CC(=O)NC2CCCC2)C(=O)CCC(=O)Nc2nccs2)c1`, the GFP response vs DMSO is 107% (inactive).
Regarding `Cc1ccc(S(=O)(=O)N(Cc2cc3ccccc3[nH]c2=O)CC2CCCO2)cc1` (configuration not stated), the GFP response vs DMSO was 195% [may fluoresce violet] (active).
Turning to `Cc1c(-c2ccccc2)cn2c1-c1ccc(C)n1CC2`, the GFP response vs DMSO is 106% (inactive).
For `COc1ccc2sc(-c3ccc(N(C)C)cc3)c(C#CCO)c2c1`, the GFP response vs DMSO was 180% [may fluoresce violet] (active).
With `Cc1ccc(-n2cc3ccc([N+](=O)[O-])cc3n2)cc1`, the GFP response vs DMSO is 98.2% (inactive).
Take `CC(=O)N1c2ccc(S(=O)(=O)NCCC(=O)N(C)C3CCCCC3)cc2CC1C` (configuration not stated): the GFP response vs DMSO is 104% (inactive).
In the case of `CC(NC(=S)NC1CCCCC1)C(c1ccccc1)N1CCOCC1` (configuration not stated) it was 99.2% (inactive).
With `C=CC[C@@H](Cc1ccc(F)cc1)C(=O)OC[C@H]1CCCN1C(=O)[C@H](CC=C)CC(=O)N(CCO)Cc1ccccc1`, the GFP response vs DMSO was 103% (inactive).
As to `COc1cc(C(=O)Nc2cc(C(F)(F)F)ccc2N2CCOCC2)ccc1O`, the GFP response vs DMSO is 106% (inactive).
In the case of `CC(C)(C)OC(=O)c1c(N)n(CCCN2CCCC2=O)c2nc3ccccc3nc12`, the GFP response vs DMSO was 107% (inactive).
Take `O=C(Cc1cccs1)N(CC1CCCO1)C1(C(=O)NC2CCCCC2)CCCCC1` (configuration not stated): the GFP response vs DMSO was 88.4% (inactive).
Take `C/C(Cl)=C\Cn1c(Nc2cccc(C)c2)nc2c1c(=O)n(C)c(=O)n2C`: the GFP response vs DMSO is 91.5% (inactive).
Turning to `CN(C)C(=O)c1cccn(Cc2cccc(C(F)(F)F)c2)c1=O`, the GFP response vs DMSO was 97.2% (inactive).
Under `Cc1cc(C)cc(N(CC(=O)NC2CCCC2)C(=O)CCC(=O)Nc2cc(C)on2)c1` stands 327% [may fluoresce violet] (active); under `CCn1c(=O)c([N+](=O)[O-])c(NCc2ccc3c(c2)OCO3)c2ccccc21`, 94.2% (inactive).
For the compound `CCOC(=O)N1CCN(S(=O)(=O)c2ccc(OC)cc2)CC1`, the GFP response vs DMSO is 98.6% (inactive).
Under `O=C(Nc1nccs1)c1cc(S(=O)(=O)N2CCOCC2)c(Cl)cc1Cl` stands 97.8% (inactive).
With `CCOC(=O)c1cnc(SCC(=O)Nc2cccc(OC)c2)nc1N`, the GFP response vs DMSO is 90.7% (inactive).
In the case of `CCc1ccc2nc(N(CCCN(C)C)C(=O)c3ccc4c(c3)OCCO4)sc2c1`, the GFP response vs DMSO is 104% (inactive).
Consider `COc1ccc(C(=O)NN(C)c2nc(-c3ccccc3)cc(C)c2S(C)(=O)=O)cc1`, for which the GFP response vs DMSO was 287% [may fluoresce violet] (active).
For `CCC(C)(C)c1ccc(OCC(=O)N(C)C)c(C(C)(C)CC)c1`, the GFP response vs DMSO is 108% (inactive).
As for `O=C(c1cccs1)N(Cc1cc2ccccc2[nH]c1=O)CC1CCCO1` (configuration not stated), the GFP response vs DMSO was 103% (inactive).
For `O=C(CC1CCCCC1)NCc1ccc(F)cc1`, the GFP response vs DMSO was 92.1% (inactive).
As to `CCOCc1nnc(NC(=O)CCC2CCCCC2)s1`, the GFP response vs DMSO was 110% (inactive).
Consider `CCn1c(C)nc2c1C(=O)c1ccccc1C2=O`, for which the GFP response vs DMSO is 93.7% (inactive).
Turning to `COc1ccc(C(=O)N(Cc2ccccc2)c2ccc(C)cc2)cc1S(=O)(=O)N1CCOCC1`, the GFP response vs DMSO was 103% (inactive).
For the compound `CCN(CC)Cc1cc(C(C)=O)ccc1O`, the GFP response vs DMSO was 103% (inactive).
On to `CCOC(=O)c1c(CN2CCOCC2)n(-c2ccccc2)c2ccc(O)cc12`, for which the GFP response vs DMSO is 240% [may fluoresce violet] (active).
`O=[N+]([O-])c1cccc(/C=N/Nc2ncc(Br)cn2)c1`: the GFP response vs DMSO is 239% (active).
For `CCOC(=O)C1CCN(C(=O)Cc2c(C(=O)O)[nH]c3ccccc23)CC1`, the GFP response vs DMSO is 105% (inactive).
For `COc1ccc(CC(NC(C)=O)C(=O)NC2CCN(C(=O)c3ccc(OC)c(OC)c3)CC2)cc1OC` (configuration not stated), the GFP response vs DMSO was 95.1% (inactive).
Under `Cc1ccc(C23CC4CC(CC(C(=O)NCC(=O)O)(C4)C2)C3)cc1` stands 292% [may fluoresce violet] (active); under `COc1ccc(S(=O)(=O)N(C)CC(=O)NCCCN2CCOCC2)cc1Cl`, 95.1% (inactive); under `O=C(NC1CCCC1)C(=O)c1c[nH]c2ccccc12`, 90.7% (inactive).
Under `CCSC1=NCCN1C(=O)c1ccc(S(=O)(=O)N(CC)CC)cc1` stands 106% (inactive).
On to `CCc1ccccc1NC(=O)CSc1nnc([C@@H](NC(=O)OC(C)(C)C)C(C)CC)o1` (some centres not stated), for which the GFP response vs DMSO was 193% [may fluoresce violet] (active).
For `Cc1cc(=O)oc2c3c(cc(OCC(=O)NCc4ccccn4)c12)OC(C)(C)CC3`, the GFP response vs DMSO was 100% (inactive).
For the compound `Cc1ccc(N2C(=O)C3N=NN(CC(=O)N4N=C(c5cccc6ccccc56)CC4c4ccccc4)C3C2=O)cc1` (configuration not stated), the GFP response vs DMSO is 102% (inactive).
With `CC1CC(=S)Nc2ccccc2N1Cc1ccccc1` (configuration not stated), the GFP response vs DMSO was 98.4% (inactive).
`C#CCOCCOCCOCCNc1nc(N2CCN(C(=O)C(Cc3ccc(O)cc3)n3cc(C(N)CC(C)C)nn3)CC2)nc(N2CCN(C(=O)C(Cc3ccc(O)cc3)n3cc(C(N)C(C)CC)nn3)CC2)n1` (configuration not stated): the GFP response vs DMSO is 93.7% (inactive).
On to `Cc1ccc(SCC2=NNC(=O)C2)cc1`, for which the GFP response vs DMSO was 249% [may fluoresce violet] (active).
For the compound `Cc1ccc(-c2csc(NC(=O)Cn3[nH]c(=O)c4ccccc4c3=O)n2)cc1`, the GFP response vs DMSO was 102% (inactive).
On to `CC1CCC(NS(=O)(=O)c2ccc3c(c2)n(C)c(=O)c(=O)n3C)CC1` (configuration not stated), for which the GFP response vs DMSO was 102% (inactive).
In the case of `Cc1c(NC(=O)c2c([N+](=O)[O-])cnn2C)c(=O)n(-c2ccccc2)n1C` it was 284% [may fluoresce violet] (active); in that of `COC(=O)CCSc1cc([N+](=O)[O-])cc2c1c(C1OCCS1)nn2-c1ccccc1` (configuration not stated), 107% (inactive).
On to `CC(=N\NC(=O)c1cc(Br)ccc1O)/C(=N/O)C(=O)Nc1ccccc1`, for which the GFP response vs DMSO was 102% (inactive).
Turning to `COc1ccc(OCc2ccc(-c3nc4ccccc4c(=O)n3N)o2)cc1`, the GFP response vs DMSO is 249% [may fluoresce violet] (active).
In the case of `CCOc1ncccc1C(=O)OCC(=O)N1c2ccccc2CC1C` (configuration not stated), the GFP response vs DMSO was 92.2% (inactive).
Regarding `O=C(CN1C(=O)c2cccnc2Oc2ccc(Cl)cc21)Nc1ccc(F)cc1`, the GFP response vs DMSO is 105% (inactive).
Turning to `COc1ccc2sc(-c3ccc(N(C)C)cc3)c(-c3ccc4cc[nH]c4c3)c2c1`, the GFP response vs DMSO is 105% (inactive).
Regarding `Cc1nn(Cc2ccccc2)c(C)c1NS(=O)(=O)c1ccccc1`, the GFP response vs DMSO was 111% (inactive).
Take `CCOc1ccc(C(C(=O)NCCOC)N(CCOC)C(=O)CCC(=O)Nc2ccccn2)cc1` (configuration not stated): the GFP response vs DMSO is 296% [may fluoresce violet] (active).
As for `COCCOC(=O)C1=C(C)NC(=O)NC1c1cc2c(cc1Br)OCO2` (configuration not stated), the GFP response vs DMSO was 95.2% (inactive).
Under `CCOC(=O)N1CCN(C(=O)CNC(=O)Cc2ccc(Cl)cc2)CC1` stands 106% (inactive); under `COc1ccccc1OCCCC(=O)Nc1ccc2c(c1)OCCO2`, 92.3% (inactive); under `CCC(CO)Oc1cc(NC(=O)c2ccc(Cl)cc2)c2ncn(C(C)C)c2c1` (configuration not stated), 102% (inactive).
Consider `COc1ccccc1CN1CCCC(N2CCN(c3ccc(F)cc3)CC2)C1` (configuration not stated), for which the GFP response vs DMSO was 485% [may fluoresce violet] (active).

The values above are taken from PubChem BioAssay AID2016 (NMMLSC, 2009).
